# Measured values published in PMC7862700, “An all-to-all approach to the identification of sequence-specific readers for epigenetic DNA modifications on cytosine”.
# Legend:
# Assay in all cases: DAPPL (digital affinity profiling via proximity ligation, sequencing); 10 mM Tris-HCl pH 7.5, 50 mM NaCl, 1 mM DTT, 4% glycerol, room temperature, 30 min; GST-TFs on glutathione beads, 16-mer random dsDNA library, 0.1% formaldehyde crosslink after washing; high values mean tight binding
# FEV = biological target: T1, FEV (Homo sapiens, UniProt Q99581 1-238); details: protein: recombinant; tags: N-terminal GST; dsDNA, one strand shown
# T1 sequence: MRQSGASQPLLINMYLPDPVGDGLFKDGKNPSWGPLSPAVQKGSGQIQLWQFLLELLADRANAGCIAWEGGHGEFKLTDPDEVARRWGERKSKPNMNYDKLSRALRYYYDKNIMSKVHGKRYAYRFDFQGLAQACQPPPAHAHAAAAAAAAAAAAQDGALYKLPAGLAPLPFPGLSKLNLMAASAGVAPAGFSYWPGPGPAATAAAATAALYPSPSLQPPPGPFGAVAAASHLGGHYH
# Outline: (§1)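 Each value of binding signal is a hexamer's read frequency for a factor divided by the same hexamer's frequency in the tag-only sample. Barcoded, bead-captured GST fusions of human transcription factors made in yeast were pooled with that sample and incubated with 200 nmole of a random double-stranded 16-mer DNA library in Tris/NaCl/DTT/glycerol buffer at room temperature for 30 min. Washing, 0.1% formaldehyde crosslinking, proximity ligation, PCR and Illumina NextSeq500 sequencing followed.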
# ETV5 = ETV5 (Homo sapiens, UniProt P41161 1-510); details: protein: recombinant; tags: N-terminal GST; dsDNA, one strand shown
# Sequence of ETV5 (P41161 whole entry): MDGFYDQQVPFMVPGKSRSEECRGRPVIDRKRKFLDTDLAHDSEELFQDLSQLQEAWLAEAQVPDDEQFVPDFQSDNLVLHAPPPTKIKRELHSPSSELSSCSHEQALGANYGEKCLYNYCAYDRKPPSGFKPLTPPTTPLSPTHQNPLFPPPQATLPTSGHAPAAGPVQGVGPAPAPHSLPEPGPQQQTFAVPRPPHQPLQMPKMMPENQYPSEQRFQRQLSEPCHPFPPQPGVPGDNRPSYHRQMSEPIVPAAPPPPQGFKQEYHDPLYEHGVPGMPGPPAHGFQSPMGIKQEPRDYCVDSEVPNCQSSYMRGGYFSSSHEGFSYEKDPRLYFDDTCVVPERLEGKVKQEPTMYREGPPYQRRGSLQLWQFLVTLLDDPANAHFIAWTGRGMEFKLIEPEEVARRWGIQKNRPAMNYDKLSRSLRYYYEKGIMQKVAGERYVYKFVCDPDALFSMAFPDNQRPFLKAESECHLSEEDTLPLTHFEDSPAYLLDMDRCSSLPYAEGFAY
# Outline: as §1
# HSF1 = HSF1 (Homo sapiens, UniProt Q00613 1-529); details: protein: recombinant; tags: N-terminal GST; chain copies: 3; dsDNA, one strand shown
# Sequence of HSF1 (Q00613 whole entry): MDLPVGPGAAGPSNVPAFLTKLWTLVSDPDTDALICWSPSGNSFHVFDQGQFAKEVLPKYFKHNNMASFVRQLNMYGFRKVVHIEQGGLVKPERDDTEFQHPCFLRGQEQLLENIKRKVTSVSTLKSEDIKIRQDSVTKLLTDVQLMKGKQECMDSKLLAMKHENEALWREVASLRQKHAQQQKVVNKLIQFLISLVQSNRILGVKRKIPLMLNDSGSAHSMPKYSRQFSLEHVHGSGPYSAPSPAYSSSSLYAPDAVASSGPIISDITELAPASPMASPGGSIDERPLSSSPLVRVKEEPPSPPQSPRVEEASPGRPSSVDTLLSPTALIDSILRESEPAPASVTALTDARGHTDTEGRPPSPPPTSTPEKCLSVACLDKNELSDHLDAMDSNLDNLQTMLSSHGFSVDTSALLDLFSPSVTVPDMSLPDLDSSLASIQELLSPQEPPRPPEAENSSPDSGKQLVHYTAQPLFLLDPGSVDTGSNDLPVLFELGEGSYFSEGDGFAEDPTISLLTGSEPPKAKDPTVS
# Outline: as §1
# SPIC = biological target: T2, SPIC (Homo sapiens, UniProt Q8N5J4 1-248); details: protein: recombinant; tags: N-terminal GST; dsDNA, one strand shown
# T2 sequence: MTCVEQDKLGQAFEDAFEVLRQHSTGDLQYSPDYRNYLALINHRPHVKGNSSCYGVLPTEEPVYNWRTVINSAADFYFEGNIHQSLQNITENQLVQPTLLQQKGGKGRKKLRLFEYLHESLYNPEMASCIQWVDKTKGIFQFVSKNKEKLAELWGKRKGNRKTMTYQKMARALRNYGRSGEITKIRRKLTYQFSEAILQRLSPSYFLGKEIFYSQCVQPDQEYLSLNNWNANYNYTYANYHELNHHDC
# Outline: as §1
# ELF4 = ELF4 (Homo sapiens, UniProt Q99607 1-663); details: protein: recombinant; tags: N-terminal GST; dsDNA, one strand shown
# Sequence of ELF4 (Q99607 whole entry): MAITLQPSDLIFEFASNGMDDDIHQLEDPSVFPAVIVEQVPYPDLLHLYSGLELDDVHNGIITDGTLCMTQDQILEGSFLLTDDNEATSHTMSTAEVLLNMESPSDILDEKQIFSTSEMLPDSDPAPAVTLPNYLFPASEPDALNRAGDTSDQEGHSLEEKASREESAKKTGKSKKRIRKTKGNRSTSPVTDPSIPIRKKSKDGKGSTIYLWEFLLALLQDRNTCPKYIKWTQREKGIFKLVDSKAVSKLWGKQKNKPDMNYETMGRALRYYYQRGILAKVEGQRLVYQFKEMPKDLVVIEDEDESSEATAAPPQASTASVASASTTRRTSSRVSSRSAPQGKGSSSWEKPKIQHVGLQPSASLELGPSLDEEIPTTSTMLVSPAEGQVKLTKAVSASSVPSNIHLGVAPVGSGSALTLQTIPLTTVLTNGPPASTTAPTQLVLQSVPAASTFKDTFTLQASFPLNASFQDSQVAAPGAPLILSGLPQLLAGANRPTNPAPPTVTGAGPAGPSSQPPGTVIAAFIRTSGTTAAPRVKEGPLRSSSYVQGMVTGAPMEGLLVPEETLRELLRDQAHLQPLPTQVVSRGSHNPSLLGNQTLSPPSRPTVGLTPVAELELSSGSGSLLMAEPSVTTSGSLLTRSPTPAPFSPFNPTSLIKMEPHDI
# Outline: as §1
# ELK4 = biological target: T3, ELK4 (Homo sapiens, UniProt P28324-2 1-405); details: protein: recombinant; tags: N-terminal GST; dsDNA, one strand shown
# T3 sequence: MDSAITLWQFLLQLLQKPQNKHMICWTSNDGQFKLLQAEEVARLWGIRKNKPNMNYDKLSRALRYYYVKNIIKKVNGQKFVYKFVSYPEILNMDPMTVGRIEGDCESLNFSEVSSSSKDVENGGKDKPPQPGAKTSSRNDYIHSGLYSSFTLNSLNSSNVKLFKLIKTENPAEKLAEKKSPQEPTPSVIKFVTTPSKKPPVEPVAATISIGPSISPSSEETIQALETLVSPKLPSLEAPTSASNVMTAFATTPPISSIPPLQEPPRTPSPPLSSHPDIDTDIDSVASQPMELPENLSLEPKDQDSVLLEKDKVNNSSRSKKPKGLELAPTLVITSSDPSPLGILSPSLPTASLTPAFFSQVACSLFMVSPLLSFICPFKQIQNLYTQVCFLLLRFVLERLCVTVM
# Outline: as §1
# ETV2 = biological target: T4, ETV2 (Homo sapiens, UniProt O00321 1-342); details: protein: recombinant; tags: N-terminal GST; dsDNA, one strand shown
# T4 sequence: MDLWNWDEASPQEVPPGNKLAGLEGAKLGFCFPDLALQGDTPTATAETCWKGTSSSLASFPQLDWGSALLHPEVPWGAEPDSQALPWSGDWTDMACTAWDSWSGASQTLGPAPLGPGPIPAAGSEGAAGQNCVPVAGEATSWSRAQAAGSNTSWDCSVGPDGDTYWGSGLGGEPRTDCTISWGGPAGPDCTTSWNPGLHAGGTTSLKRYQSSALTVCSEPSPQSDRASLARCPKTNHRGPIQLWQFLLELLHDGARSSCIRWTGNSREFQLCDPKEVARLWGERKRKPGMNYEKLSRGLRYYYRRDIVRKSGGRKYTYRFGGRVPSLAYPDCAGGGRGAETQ
# Outline: as §1
# ELF3 = biological target: T5, ELF3 (Homo sapiens, UniProt P78545 1-371); details: protein: recombinant; tags: N-terminal GST; dsDNA, one strand shown
# T5 sequence: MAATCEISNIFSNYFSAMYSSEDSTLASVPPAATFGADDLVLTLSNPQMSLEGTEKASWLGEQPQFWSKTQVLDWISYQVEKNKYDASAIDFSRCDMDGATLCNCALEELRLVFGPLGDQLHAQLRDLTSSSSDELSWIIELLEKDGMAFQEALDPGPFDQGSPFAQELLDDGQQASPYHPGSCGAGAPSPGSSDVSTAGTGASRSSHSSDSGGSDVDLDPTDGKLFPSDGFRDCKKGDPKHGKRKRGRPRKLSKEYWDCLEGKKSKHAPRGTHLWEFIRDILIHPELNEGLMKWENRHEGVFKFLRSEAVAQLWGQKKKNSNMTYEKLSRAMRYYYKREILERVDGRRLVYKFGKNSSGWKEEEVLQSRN
# Outline: as §1
# CRX = CRX (Homo sapiens, UniProt O43186 1-299); details: protein: recombinant; tags: N-terminal GST; dsDNA, one strand shown
# Sequence of CRX (O43186 whole entry): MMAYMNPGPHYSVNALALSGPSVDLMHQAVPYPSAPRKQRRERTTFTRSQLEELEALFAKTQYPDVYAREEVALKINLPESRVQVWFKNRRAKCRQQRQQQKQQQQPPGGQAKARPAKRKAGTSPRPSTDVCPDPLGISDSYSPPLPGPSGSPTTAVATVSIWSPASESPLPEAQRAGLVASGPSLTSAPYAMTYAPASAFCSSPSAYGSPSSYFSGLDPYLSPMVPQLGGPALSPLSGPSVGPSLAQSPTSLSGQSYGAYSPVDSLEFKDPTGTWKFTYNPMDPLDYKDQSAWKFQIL
# Outline: as §1
# ETV1 = ETV1 (Homo sapiens, UniProt P50549 1-477); details: protein: recombinant; tags: N-terminal GST; dsDNA, one strand shown
# Sequence of ETV1 (P50549 whole entry): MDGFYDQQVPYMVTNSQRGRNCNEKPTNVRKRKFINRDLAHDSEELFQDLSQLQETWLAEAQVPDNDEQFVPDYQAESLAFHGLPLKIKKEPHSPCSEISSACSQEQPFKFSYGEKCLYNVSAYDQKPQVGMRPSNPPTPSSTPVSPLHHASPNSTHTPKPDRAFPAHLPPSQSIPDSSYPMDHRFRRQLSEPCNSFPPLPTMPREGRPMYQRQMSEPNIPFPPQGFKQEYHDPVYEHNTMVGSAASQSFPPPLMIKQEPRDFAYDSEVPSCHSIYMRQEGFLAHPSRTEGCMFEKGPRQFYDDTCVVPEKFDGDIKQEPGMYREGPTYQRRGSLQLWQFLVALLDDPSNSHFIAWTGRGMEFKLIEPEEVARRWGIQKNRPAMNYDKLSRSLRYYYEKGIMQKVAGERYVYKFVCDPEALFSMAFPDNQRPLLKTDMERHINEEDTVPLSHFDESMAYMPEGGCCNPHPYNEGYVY
# Outline: as §1
# ERF = biological target: T6, ERF (Homo sapiens, UniProt P50548 1-548); details: protein: recombinant; tags: N-terminal GST; dsDNA, one strand shown
# T6 sequence: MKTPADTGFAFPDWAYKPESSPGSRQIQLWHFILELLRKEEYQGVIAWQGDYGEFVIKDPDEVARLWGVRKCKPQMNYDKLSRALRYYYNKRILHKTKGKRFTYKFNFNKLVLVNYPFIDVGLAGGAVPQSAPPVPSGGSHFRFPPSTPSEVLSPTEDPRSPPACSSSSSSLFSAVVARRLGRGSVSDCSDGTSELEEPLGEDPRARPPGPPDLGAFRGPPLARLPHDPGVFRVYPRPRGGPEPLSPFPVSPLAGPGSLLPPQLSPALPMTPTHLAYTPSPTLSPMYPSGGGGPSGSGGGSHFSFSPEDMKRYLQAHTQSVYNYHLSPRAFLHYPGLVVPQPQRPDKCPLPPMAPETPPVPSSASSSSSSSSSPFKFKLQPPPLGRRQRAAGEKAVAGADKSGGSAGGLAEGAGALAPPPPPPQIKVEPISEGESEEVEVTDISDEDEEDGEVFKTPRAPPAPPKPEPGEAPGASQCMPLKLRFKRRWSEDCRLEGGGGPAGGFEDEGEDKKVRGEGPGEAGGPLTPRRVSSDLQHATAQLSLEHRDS
# Outline: as §1
# ETV3L = biological target: T7, ETV3L (Homo sapiens, UniProt Q6ZN32 1-361); details: protein: recombinant; tags: N-terminal GST; dsDNA, one strand shown
# T7 sequence: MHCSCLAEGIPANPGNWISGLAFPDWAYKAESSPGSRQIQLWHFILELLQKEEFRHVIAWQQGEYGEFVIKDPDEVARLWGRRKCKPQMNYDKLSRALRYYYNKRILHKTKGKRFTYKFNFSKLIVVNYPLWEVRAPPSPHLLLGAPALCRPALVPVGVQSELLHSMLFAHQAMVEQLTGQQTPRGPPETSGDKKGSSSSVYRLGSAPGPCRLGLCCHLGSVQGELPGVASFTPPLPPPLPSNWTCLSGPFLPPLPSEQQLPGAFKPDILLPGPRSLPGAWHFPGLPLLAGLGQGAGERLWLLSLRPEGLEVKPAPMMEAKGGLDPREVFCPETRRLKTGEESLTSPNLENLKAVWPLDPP
# Outline: as §1
# ETS2 = biological target: T8, ETS2 (Homo sapiens, UniProt P15036 1-469); details: protein: recombinant; tags: N-terminal GST; dsDNA, one strand shown
# T8 sequence: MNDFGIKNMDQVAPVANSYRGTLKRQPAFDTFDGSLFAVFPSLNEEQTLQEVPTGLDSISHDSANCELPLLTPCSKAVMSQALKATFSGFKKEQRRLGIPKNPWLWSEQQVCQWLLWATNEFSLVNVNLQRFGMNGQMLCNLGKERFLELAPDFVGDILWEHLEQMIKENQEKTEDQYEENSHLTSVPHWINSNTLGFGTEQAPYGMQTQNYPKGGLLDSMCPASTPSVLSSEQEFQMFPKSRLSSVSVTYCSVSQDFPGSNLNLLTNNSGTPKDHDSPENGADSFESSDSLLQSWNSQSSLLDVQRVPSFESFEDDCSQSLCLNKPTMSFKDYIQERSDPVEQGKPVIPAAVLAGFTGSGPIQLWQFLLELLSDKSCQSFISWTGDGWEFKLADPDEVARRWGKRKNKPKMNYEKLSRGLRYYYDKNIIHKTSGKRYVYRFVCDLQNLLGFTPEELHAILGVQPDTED
# Outline: as §1
# SPDEF = biological target: T9, SPDEF (Homo sapiens, UniProt O95238 1-335); details: protein: recombinant; tags: N-terminal GST; dsDNA, one strand shown
# T9 sequence: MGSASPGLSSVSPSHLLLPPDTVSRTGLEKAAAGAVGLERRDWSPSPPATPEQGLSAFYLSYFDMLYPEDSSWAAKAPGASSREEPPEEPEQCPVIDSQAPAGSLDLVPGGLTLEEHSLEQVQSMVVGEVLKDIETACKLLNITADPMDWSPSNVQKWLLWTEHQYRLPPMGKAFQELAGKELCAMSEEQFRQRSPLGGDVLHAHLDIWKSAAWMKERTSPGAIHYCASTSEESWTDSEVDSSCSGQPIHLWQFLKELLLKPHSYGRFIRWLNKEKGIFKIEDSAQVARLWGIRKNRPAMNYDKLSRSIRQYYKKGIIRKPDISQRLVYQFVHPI
# Outline: as §1
# ETV7 = biological target: T10, ETV7 (Homo sapiens, UniProt Q9Y603 1-341); details: protein: recombinant; tags: N-terminal GST; dsDNA, one strand shown
# T10 sequence: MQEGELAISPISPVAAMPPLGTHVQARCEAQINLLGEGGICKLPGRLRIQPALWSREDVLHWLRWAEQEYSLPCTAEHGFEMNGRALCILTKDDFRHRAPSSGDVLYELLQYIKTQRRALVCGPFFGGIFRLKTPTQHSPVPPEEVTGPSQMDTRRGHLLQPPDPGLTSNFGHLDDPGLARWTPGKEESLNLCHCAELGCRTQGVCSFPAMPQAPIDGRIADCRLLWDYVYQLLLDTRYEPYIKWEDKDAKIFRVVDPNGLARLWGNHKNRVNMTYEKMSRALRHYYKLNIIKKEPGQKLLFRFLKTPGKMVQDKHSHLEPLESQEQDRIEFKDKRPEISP
# Outline: as §1
# ELF5 = biological target: T11, ELF5 (Homo sapiens, UniProt Q9UKW6-2 1-255); details: protein: recombinant; tags: N-terminal GST; dsDNA, one strand shown
# T11 sequence: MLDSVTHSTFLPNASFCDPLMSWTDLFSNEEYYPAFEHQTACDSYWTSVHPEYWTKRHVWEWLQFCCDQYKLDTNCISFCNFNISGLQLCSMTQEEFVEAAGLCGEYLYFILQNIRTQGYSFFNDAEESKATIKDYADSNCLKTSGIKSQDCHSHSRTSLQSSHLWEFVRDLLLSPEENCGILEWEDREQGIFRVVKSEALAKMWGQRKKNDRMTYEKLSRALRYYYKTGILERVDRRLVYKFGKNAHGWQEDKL
# Outline: as §1
# ETV3 = biological target: T12, ETV3 (Homo sapiens, UniProt P41162-2 1-143); details: protein: recombinant; tags: N-terminal GST; dsDNA, one strand shown
# T12 sequence: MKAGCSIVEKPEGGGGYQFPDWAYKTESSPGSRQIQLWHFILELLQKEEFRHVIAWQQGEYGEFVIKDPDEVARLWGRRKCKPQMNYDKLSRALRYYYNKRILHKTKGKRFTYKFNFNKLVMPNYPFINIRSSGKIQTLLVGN
# Outline: as §1
# ETV6 = ETV6 (Homo sapiens, UniProt P41212 1-452); details: protein: recombinant; tags: N-terminal GST; dsDNA, one strand shown
# Sequence of ETV6 (P41212 whole entry): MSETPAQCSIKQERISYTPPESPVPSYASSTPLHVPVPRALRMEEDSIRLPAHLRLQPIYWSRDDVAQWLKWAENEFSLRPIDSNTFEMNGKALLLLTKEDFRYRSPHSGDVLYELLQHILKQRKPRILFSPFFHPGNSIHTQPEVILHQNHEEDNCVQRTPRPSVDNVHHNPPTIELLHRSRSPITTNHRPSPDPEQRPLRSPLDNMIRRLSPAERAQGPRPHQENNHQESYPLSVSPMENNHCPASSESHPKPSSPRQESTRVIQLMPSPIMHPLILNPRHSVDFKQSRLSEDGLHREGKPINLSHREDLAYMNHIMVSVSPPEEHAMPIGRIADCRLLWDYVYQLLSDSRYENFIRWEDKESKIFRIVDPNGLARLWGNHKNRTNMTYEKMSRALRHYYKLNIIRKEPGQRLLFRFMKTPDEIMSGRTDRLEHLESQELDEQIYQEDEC
# Outline: as §1
sequence,measurement,setting,value
ATAGTT,binding signal,FEV,"1.11 fold enrichment (6-mer frequency, TF over GST control)"
same,binding signal,ETV5,"1.25 fold enrichment (6-mer frequency, TF over GST control)"
same,binding signal,HSF1,"1.15 fold enrichment (6-mer frequency, TF over GST control)"
same,binding signal,SPIC,"1.14 fold enrichment (6-mer frequency, TF over GST control)"
same,binding signal,ELF4,"1.18 fold enrichment (6-mer frequency, TF over GST control)"
same,binding signal,ELK4,"1.39 fold enrichment (6-mer frequency, TF over GST control)"
same,binding signal,ETV2,"1.14 fold enrichment (6-mer frequency, TF over GST control)"
same,binding signal,ELF3,"1.29 fold enrichment (6-mer frequency, TF over GST control)"
same,binding signal,CRX,"1.1 fold enrichment (6-mer frequency, TF over GST control)"
same,binding signal,ETV1,"1.11 fold enrichment (6-mer frequency, TF over GST control)"
same,binding signal,ERF,"1.23 fold enrichment (6-mer frequency, TF over GST control)"
same,binding signal,ETV3L,"1.27 fold enrichment (6-mer frequency, TF over GST control)"
same,binding signal,ETS2,"1.18 fold enrichment (6-mer frequency, TF over GST control)"
same,binding signal,SPDEF,"1.12 fold enrichment (6-mer frequency, TF over GST control)"
same,binding signal,ETV7,"1.19 fold enrichment (6-mer frequency, TF over GST control)"
same,binding signal,ELF5,"1.12 fold enrichment (6-mer frequency, TF over GST control)"
same,binding signal,ETV3,"1.31 fold enrichment (6-mer frequency, TF over GST control)"
same,binding signal,ETV6,"1.21 fold enrichment (6-mer frequency, TF over GST control)"
